# System: H1299
# Assay: difference in mean normalized H2B-mRuby nuclear fluorescence intensity relative to DMSO control (normalized intensity difference (DMSO = 0)); higher = stronger increase in transgene reporter fluorescence
# Settings: 24 h
# Description: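 Cancer cell lines stably expressing H2B-mRuby2 from a lentiviral PGK promoter were treated with each drug for 24 h and imaged on a Leica DMI8 (ex 541-551 / em 565-605 nm). Nuclei were segmented in CellProfiler. The value is the difference in mean per-nucleus normalized H2B-mRuby intensity versus DMSO-treated cells (about 3 repeats x 4 fields). Doxorubicin is itself fluorescent. Dasatinib is in nM.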
smiles,measurement,setting,value
Cc1sc2c(c1C)C(c1ccc(Cl)cc1)=N[C@@H](CC(=O)OC(C)(C)C)c1nnc(C)n1-2 (concentration unit: uM),difference,concentration: 0.1,0.176
same,difference,concentration: 0.5,0.367
same,difference,concentration: 1,0.441
same,difference,concentration: 5,0.532
same,difference,concentration: 10,0.625
CN[C@@H]1C[C@H]2O[C@@](C)([C@@H]1OC)n1c3ccccc3c3c4c(c5c6ccccc6n2c5c31)C(=O)NC4 (concentration unit: nM),difference,concentration: 5,-0.113
same,difference,concentration: 10,-0.185
same,difference,concentration: 25,-0.17
same,difference,concentration: 100,0.0873
same,difference,concentration: 500,0.138

# From the supplement of paper PMC11026393
